SMILES strings stand for the structures. About 8,600 (12%) of roughly 69,000 compounds showed an effect of 50% or more. The entries come from a sample that favours strong results as a whole.

The assay relates to Plasmodium berghei. Briefly: Screen against P. berghei liver stage (PbLuc), transformed with Luciferase, at 10uM. The assay is classed as functional, HepG2. To be noted: tested at 10 uM.
For the molecule `O=C(c1c2c(NCC3CC3)ncnc2n2ccccc12)N1CCCC1`, the INHIBITION is on record as 26.5%. In the case of `Cc1ccc(C(=O)N2CCN3C[C@H](Oc4cccc(F)c4)C[C@H]3C2)cn1`, the INHIBITION is 0.804%. Under `Cc1ccnc(OC[C@@]23CCO[C@@H]2CCN(c2ncccn2)C3)n1` stands 23.3%; under `Cc1cc(F)ccc1CN1CCCC(O)(CN2CCCC2)C1` (stereo not drawn), 55%. Under `CC(NCc1ccccc1Cl)c1ccc(OCC(=O)NC2CC2)cc1` (stereo not drawn) stands 48.2%; under `CN(C(=O)CN1CCC(NC(=O)c2cccs2)CC1)c1ccccc1`, 16.9%; under `CN(Cc1ccccc1)C(=O)CN1CCCC(Cn2cncn2)C1` (stereo not drawn), -25.9%.

For the molecule `CC(NC(=O)c1ccoc1)c1ccc2c(c1)CCC(=O)N2` (stereo not drawn), the INHIBITION was determined as -6.14%. In the case of `O=C(NCCCn1nc2ccccn2c1=O)Nc1ccccc1Cl`, the INHIBITION was 7.12%. On to `CCc1ccc(C(=O)N2CCCC(c3nn[nH]n3)C2)cc1` (stereo not drawn), for which the INHIBITION came to 67.4%.

On to `CS(=O)(=O)CCNC1CCCN(Cc2noc(C3CC3)n2)C1` (stereo not drawn), for which the INHIBITION is recorded as 40.4%.

For the molecule `CC(C)N(C)Cc1nnn2c1CN(Cc1cccnc1)CCC2`, the INHIBITION was found to be -50.9%.

With `CCCN(CCC)S(=O)(=O)c1cc(NC(C)=O)ccc1C`, the INHIBITION is recorded as 71.2%.

Turning to `Cn1cc(C2=CCN(CCCOc3ccc(C(N)=O)cc3)CC2)cn1`, the INHIBITION is reported as 53.9%. `COCc1ccc(OC)c(CNC2CCCNC2=O)c1` (stereo not drawn): the INHIBITION is -9.51%. Regarding `CNC(=O)C(NC(=O)c1ccn(C)c(=O)c1)c1ccccc1` (stereo not drawn), the INHIBITION was determined as -25.9%. Consider `CNc1cc(C)nc(C2CCN(CCO)CC2)n1`, for which the INHIBITION is given as -2.09%.

As to `CC(C)N(C)C(=O)C1=NOC2(CCN(C(=O)c3ccc(Cl)cc3)C2)C1` (stereo not drawn), the INHIBITION amounted to -6.53%. On to `CCn1c(CN(C)Cc2cnc(C)s2)nc2c(F)cccc21`, for which the INHIBITION was found to be 37.8%.

`Cc1ccc(C(=O)NC2CCCN(C)C2)c(=O)[nH]1` (stereo not drawn): the INHIBITION is listed as 8.51%. For the molecule `CCOc1ccc(CN2CCc3nc4ccsc4c(=O)n3CC2)cc1`, the INHIBITION was 28%. `Cc1ccc(NC2(C(=O)NCCCN)CCCC2)cc1`: the INHIBITION turned out to be 53.2%. `CN(C)S(=O)(=O)NC1CCCc2c1cnn2-c1ccc(C(C)(C)C)cc1` (stereo not drawn): the INHIBITION was determined as 58.8%. Regarding `COc1ccc(C)c(NC(=O)NCc2ncnn2C)c1`, the INHIBITION turned out to be 51.1%.

On to `CCc1cccc(N2CCC(NC(=O)c3ccoc3C)CC2)c1`, for which the INHIBITION is recorded as 70.8%. Take `CCc1noc(CN(C)CC(c2cccs2)N2CCOCC2)n1` (stereo not drawn): the INHIBITION was found to be 60.5%. Take `O=C(CCN1CCCC(CO)(CC2CC2)C1)NC1CCCCC1` (stereo not drawn): the INHIBITION is listed as 34.5%. For `CC(COc1ccc(F)cc1F)NC(=O)NCCN1CCOCC1` (stereo not drawn) the value was -32.4%; for `CC(=O)Nc1ccc(CNc2cccc(OCCF)c2)cc1`, 25.2%; for `CC(C)c1ccc(-n2ncc(C(=O)NCC3COC(C)(C)O3)c2N)cc1` (stereo not drawn), -20.1%. For `Cn1nccc1CN1CCOC(c2ccc(-c3cncnc3)cn2)C1` (stereo not drawn) the value was 23.8%. For `Cc1nsc2ncc(C(=O)N3CCCC3c3cnn(C)c3)cc12` (stereo not drawn), the INHIBITION is reported as 19.2%. As to `O=C(c1c(O)cnc2ccccc12)N1CCN(CC(F)F)CC1`, the INHIBITION amounted to -32.1%. Take `C=C(C)Cn1cc(C(N)=O)nc1C1CC1`: the INHIBITION is on record as -6.67%. Under `CCCn1cc(NC(=O)c2cccc(CN3CC=CC3)c2)nn1` stands -57.5%. As to `COc1ccccc1CN1C(=O)O[C@@H]2CN(CC3CC3)C[C@@H]21`, the INHIBITION was -0.613%.

Turning to `Cc1cc(C(=O)NCC2(C(N)=O)CCOCC2)nn1C(C)(C)C`, the INHIBITION is recorded as 0.705%. In the case of `COCC1COCCC12CCN(S(=O)(=O)c1ccccc1C)CC2` (stereo not drawn), the INHIBITION is reported as 48.4%.

As for `O=C1CSC(c2ccsc2)c2c(n(C3CCOCC3)[nH]c2=O)N1` (stereo not drawn), the INHIBITION came to 67.1%. `COCC(=O)N[C@H](C(=O)NC(C)c1cccc(C)c1C)C(C)C` (stereo partly drawn): the INHIBITION turned out to be 28.7%. For the molecule `CC(C)OC(=O)[C@@H]1CCN(C(=O)c2ccccn2)[C@@H]1c1ccc(F)cc1`, the INHIBITION is reported as -18.8%. Regarding `COc1cccc(C2=CCN(CCN3CCCC3=O)CC2)c1`, the INHIBITION is 51.7%. For `Cc1cc(CN(C)Cc2cc3c(cc2OC(F)F)OCO3)on1` the value was -19.9%; for `Fc1cnccc1CN1CCCC2(CCN(c3ncccn3)CC2)C1`, 30.3%; for `O=C(CN1CC(c2nc(-c3ccco3)no2)C1)NCCc1ccccc1`, -63.6%. For the molecule `COCCN1CCC(CNc2cnc3ccccc3n2)CC1`, the INHIBITION is listed as 46.1%. On to `CC(C)C(C(=O)N1CCC2(CC1)CN(C)C(=O)O2)c1ccccc1` (stereo not drawn), for which the INHIBITION amounted to 56.3%. On to `CC(C)CC(=O)NCCn1nc(C2CCNC2)c2cccnc21` (stereo not drawn), for which the INHIBITION is 44.8%. Take `CCOc1cccc(C2CC(=O)NCc3nc(N(C)C)sc32)c1` (stereo not drawn): the INHIBITION is 11.7%.

Regarding `CCc1[nH]c2c(CNc3cncc(C(=O)N(C)C)n3)cc(C)cc2c1C`, the INHIBITION is listed as 14.3%. Consider `Cc1nc(C)c(CNCC2(COc3cccnc3)C[C@@H](O)[C@@H](O)C2)s1` (stereo partly drawn), for which the INHIBITION was 33.6%. For `Cc1cccc(NC(=O)N2CCCn3cnc(CN(C)C(C)C)c3C2)c1` the value was -6.3%. For `COc1ccc(OC)c(-n2cnnc2CN)c1`, the INHIBITION is 45.7%. Regarding `CC(C)NC(=O)Nc1ccc(CNCc2cccc(C#N)c2)cc1`, the INHIBITION was 43.7%. On to `O=C1COC2(CCN(C(=O)c3ccco3)CC2)CN1Cc1cccnc1`, for which the INHIBITION worked out at 43.2%. Consider `CC(C)=CCN1CCN(Cc2cccc(C)n2)CC1CCO` (stereo not drawn), for which the INHIBITION was found to be 67.4%.

For `CN(C)C(C(=O)N1CCSCC1)c1ccccc1F` (stereo not drawn), the INHIBITION is 32.8%. On to `Cn1ncc(N2CCOCC2)c(Cl)c1=O`, for which the INHIBITION is 8.77%. Regarding `N#CC1Sc2nnc(-c3ccccc3F)n2N=C1N` (stereo not drawn), the INHIBITION amounted to 11.6%. For `Cc1n[nH]c2nc(-c3cc(Br)ccc3O)cc(C(=O)O)c12` the value was 4.82%; for `Cc1c(C)n(Cc2ccccn2)c2nc3c(c(N)c12)CCCCCC3`, 49.7%; for `Cc1cc(NC(=O)CN2CCOC(Cn3nc(C)cc3C)C2)n(C)n1` (stereo not drawn), 56%. For `Cc1cnn(CC2CCCN2C(=O)c2cc(C)nc3[nH]nc(C)c23)c1` (stereo not drawn), the INHIBITION came to -37.7%. As to `COc1ccc2[nH]cc(C(=O)CNc3nc(C)cs3)c2c1`, the INHIBITION stood at -29.5%. With `Cc1cc(C)n(NC(=O)c2ccccc2C)c(=O)c1`, the INHIBITION is reported as -46.4%. As to `O=C(N[C@@H]1CC[C@@H](n2ccnc2)[C@@H]1O)c1cc2c(s1)CCC2`, the INHIBITION is 9.93%. With `COc1c(C)cnc(CN2CCCC(Cn3nc(C)nc3C)C2)c1C` (stereo not drawn), the INHIBITION is on record as -1.14%. For `Cc1nc(CC(=O)N2CCCN(c3ccc(C#N)cc3)CC2)cs1`, the INHIBITION is listed as -11.8%.

Consider `Cc1nc([C@H]2C[C@@H]3CCN(Cc4ccc5c(c4)OCO5)C[C@H]3O2)no1`, for which the INHIBITION turned out to be 59.3%. With `CCn1ccnc1CN1CCN(CC(=O)NC(C2CC2)C2CC2)CC1`, the INHIBITION was 51.85%. For `COc1ccc(N2CCN(C(=O)Cn3nc(C)c(Cl)c3C)CC2)cc1` the value was 7.44%. For `CC(C)OCc1ncn2c1CN(Cc1cnn(C)c1)CCC2` the value was -7.24%; for `CCc1ccccc1OCCN(C)C(=O)CN1CCCC1`, 59.1%.

As for `COc1cc(CNCCc2cnn(C)c2)cc(OC)c1OC`, the INHIBITION is 31.55%.

For `CC(C)c1cnc(CN(C)C2CCN(CCCc3cnn(C)c3)C2)o1` (stereo not drawn), the INHIBITION is -7.31%. On to `CC(CNC(=O)c1ccc(C#N)cc1)N1CCc2ccccc21` (stereo not drawn), for which the INHIBITION stood at 83.2%. In the case of `CC(C)NC(=O)CC1COC2(CCN(Cc3cccs3)CC2)C1` (stereo not drawn), the INHIBITION was 29.9%. Under `Cc1nn(C)c(Cl)c1CNCc1cccnc1N1CCN(C)CC1` stands 13.4%; under `Cc1cc(-c2cnn(CCNC(=O)c3cc[nH]n3)c2C2CC2)on1`, 18.9%; under `CO[C@@H]1CO[C@@]2(CCCN(Cc3nc(C)cs3)C2)C1`, 65.7%.

Take `CN(Cc1ccc2nsnc2c1)C(=O)Cn1ncc(N(C)C)cc1=O`: the INHIBITION amounted to 5.46%. As to `Cc1cc(C)cc(CN2CCC3(CC2)CC(Nc2ncccn2)CO3)c1` (stereo not drawn), the INHIBITION was determined as 50.7%. With `CCCSCC(=O)N1C[C@@H]2CC[C@H]1CN(c1ncccn1)C2`, the INHIBITION is reported as -4.37%. `CC(C)Nc1nc2c(cc1C(=O)N(C)C)CCNCC2`: the INHIBITION turned out to be -3.83%. As to `CN(C(=O)c1ccc(Cl)c(S(C)(=O)=O)c1)c1ccccc1`, the INHIBITION was found to be 5.91%.

Regarding `Cc1nn(C)c(C)c1C1CCCN1C(=O)CCc1ccco1` (stereo not drawn), the INHIBITION is -37.7%.

Take `Cc1csc(CNCC(C)c2nc3ccccc3o2)n1` (stereo not drawn): the INHIBITION worked out at 48.3%.

With `COCC(=O)N1CCC2(CC1)CN(S(C)(=O)=O)Cc1ccccc1O2`, the INHIBITION is 14.94%. As to `CCOc1ncccc1NC(=O)NC1CCN(S(C)(=O)=O)CC1`, the INHIBITION came to 44.8%. Turning to `CC1(c2cc[nH]n2)CCN(C(=O)c2ccc(Cl)cc2)CC1`, the INHIBITION turned out to be -2.09%. As to `Cc1cn[nH]c1C1CCCN1Cc1ccc(F)c(F)c1` (stereo not drawn), the INHIBITION is on record as 15.5%.

As to `CCN1CCN(C(=O)c2cc(NC(=O)c3ccccc3)n(C)n2)CC1`, the INHIBITION is recorded as 75.7%. With `CCN(CC)c1ncc2c(c1C(=O)O)CCN(C1CCOC1)C2` (stereo not drawn), the INHIBITION is given as 15.7%.

`COc1c(C(=O)NCc2cnn(C)c2C)nnn1Cc1ccccc1`: the INHIBITION is on record as 40.8%. Consider `CCS(=O)(=O)N1C[C@@H](O)[C@H](N(C)Cc2ccc(F)cc2)C1`, for which the INHIBITION stood at 11.94%. For `Cc1cnc(C(=O)NCc2ccc3c(c2)CCCN3C)cn1` the value was 19.6%; for `O=C(Nc1cccnc1-n1cc(Cl)cn1)C1CCCC1`, 48%.

As for `CN(CCc1ccccc1)c1cnn(CC2COCCO2)c(=O)c1` (stereo not drawn), the INHIBITION is listed as -42.8%. Consider `Cn1nnc2c(N3CC(C(=O)NCc4ccccc4F)C3)ncnc21`, for which the INHIBITION was 15.7%. For `O=C(Cn1c(=O)[nH]c2cn(-c3ccccc3)c(=O)n21)Nc1ccccc1` the value was 23.2%. `COc1cc(C)sc1C(=O)N1CCC(Nc2cccnc2)CC1`: the INHIBITION is listed as 18.5%.

On to `Cn1cc(CN2CCC(c3[nH]ncc3S(C)(=O)=O)C2)cn1` (stereo not drawn), for which the INHIBITION was 8.53%. For `CCS(=O)(=O)Cc1nnnn1-c1ccccc1`, the INHIBITION stood at 61.1%. Regarding `COc1cccc(N2CCN(CC(O)c3cc(C)sc3C)CC2)c1` (stereo not drawn), the INHIBITION is listed as 63.1%.

In the case of `Cc1cnc(N2CCC3(CCN(Cc4csc(C)n4)C3=O)C2)nc1` (stereo not drawn), the INHIBITION was 34%. Under `CS(=O)(=O)c1ccc(CNC(=O)N2CCC(C(N)=O)CC2)cc1` stands -60.8%. `Cc1n[nH]c(C2CN(CC(=O)NCCc3ccccc3C)CCO2)n1` (stereo not drawn): the INHIBITION was 43.1%. Regarding `COc1ccc(OC)c([C@@H]2N[C@H](c3nccs3)Cc3ccsc32)c1`, the INHIBITION is listed as 43.4%.

The values are drawn from ChEMBL document CHEMBL4513216, “Probing the Open Global Health Chemical Diversity Library for Multistage-Active Starting Points for Next-Generation Antimalarials” (ACS Infect Dis, 2020).
